Compound activity: PubChem BioAssay, National Center for Advancing Translational Sciences (NCATS)
Most compounds without a hit are left out; they make up all but 3.2% or so of the library.
TRb-SRC2 inh: TRbeta-SRC2 interaction inhibition; P10828; TRbeta-SRC2 peptide binding, fluorescence polarization; receptor liganded with 1 µM T3; Potency, µM (doses to about 106 µM), actives largely listed as inhibitors; 280,000 compounds, 0.065% hits; further: nearly all actives have a fitted effect of over 50% in size
Target sequence (P10828 whole entry, looked up): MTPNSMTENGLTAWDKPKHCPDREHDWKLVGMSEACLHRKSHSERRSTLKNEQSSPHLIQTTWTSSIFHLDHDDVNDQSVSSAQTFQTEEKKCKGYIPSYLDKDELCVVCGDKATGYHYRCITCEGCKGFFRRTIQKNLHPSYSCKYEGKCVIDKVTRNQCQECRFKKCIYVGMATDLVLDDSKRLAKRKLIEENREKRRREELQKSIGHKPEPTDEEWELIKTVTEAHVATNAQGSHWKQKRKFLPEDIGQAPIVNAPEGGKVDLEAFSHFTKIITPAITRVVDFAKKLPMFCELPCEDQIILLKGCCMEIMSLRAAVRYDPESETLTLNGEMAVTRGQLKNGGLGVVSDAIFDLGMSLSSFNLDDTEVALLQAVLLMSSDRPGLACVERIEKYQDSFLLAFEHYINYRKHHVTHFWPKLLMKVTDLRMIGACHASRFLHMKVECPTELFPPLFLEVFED
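Assay buffer: 20 mM Tris-HCl, 100 mM NaCl, 10% glycerol, 1 mM EDTA, 0.01% NP-40, 1 mM DTT, 1 uM T3, 5% DMSO; TRb LBD 0.6 uM, Texas Red SRC2 20 nM; FP after 5 hr.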
TexasRed fluor: Texas Red fluorescence interference in TRb-SRC2 counter-screen. TRb/SRC2 Texas Red total fluorescence interference. 280,000 compounds, 0.29% hits. Potency, µM (highest dose often 106 µM); active means well fitted curve in either direction with a large enough effect; inconclusive means small, poorly fitted or top-dose-only effect
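Flags fluorescent or light-absorbing compounds by total fluorescence, S + 2P, at 555 nm excitation and 632 nm emission. Mixture: 20 nM Texas Red SRC2 peptide, 0.6 uM human TRb LBD, 1 uM T3, 5% DMSO; compound exposure 5 h at ambient temperature.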
Tau fluor counter: counter-screen for tau fibril formation inhibitors; tau K18 P301L Alexa594 fluorescence, heparin fibrillization; Potency, µM (titrated, usually from 57.7 µM); 280,000 compounds, 0.93% hits; further: nearly all actives have a fitted effect of over 55% in size
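Human K18 P301L tau (15 uM unlabeled plus 0.24 uM Alexa 594-labeled, final) in 100 mM sodium acetate pH 7 was mixed with compound and 20 uM heparin and incubated 6 hr at 37 C.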
Tau ThT inhib: tau fibrillization inhibition (ThT binding); P10636; recombinant tau K18 P301L, heparin-induced fibrillization, ThT fluorescence; Potency, µM (series often up to 57.4 µM), most hits filed as inhibitors; 270,000 compounds, 2.1% hits; AID 1460; further: nearly all actives have a fitted effect of over 55% in size
Target sequence (P10636 561-689 P618L limits assumed): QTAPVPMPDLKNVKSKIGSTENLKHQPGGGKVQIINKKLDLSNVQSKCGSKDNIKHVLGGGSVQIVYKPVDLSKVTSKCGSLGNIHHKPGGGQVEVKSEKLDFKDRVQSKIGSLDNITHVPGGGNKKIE
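In this qHTS, human K18 P301L tau is incubated with compound and heparin for 6 hr at 37 C, and Thioflavin T fluorescence then reports fibril load.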
RGS12 GoLoco inh: blocks human Gai1 binding to RGS12 GoLoco peptide, red readout; P63096; Gai1:RGS12 GoLoco peptide FP, rhodamine, 10 min; Potency, µM (top dose mostly 61.6 µM), most hits filed as inhibitors; 230,000 compounds, 0.44% hits; active means well fitted inhibition curve with a large enough effect, not every such curve was filed as active; inactive means no such curve, though single readings can be large or run the other way; further: nearly all actives have a fitted effect of over 30% in size
Tau fibril FP: tau fibrillization inhibition (FP); K18 P301L tau heparin fibrillization, Alexa594 FP, 6 h; Potency, µM (doses to about 57.7 µM), hits mostly inhibitors; 280,000 compounds, 0.39% hits; AID 1468; further: nearly all actives have a fitted effect of over 55% in size
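K18 P301L tau (15 uM unlabeled/0.24 uM Alexa 594-labeled, final) + compound + heparin 20 uM final; 100 mM NaOAc pH 7; 6 hr 37 C; ThT 30 uM final added, 1 hr RT; FP ex 555/em 632 nm.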
Tau TEM fibril: Inhibits human tau fibrillization; shares compounds with Tau ThT inhib; recombinant tau K18 P301L fibrillization, TEM grading; stronger effect = higher value; fibril grade (0 = clumped fibrils, 4 = only tiny pieces) (no concentration beside the values); 45 compounds, 70% hits; AID 1719;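 active means compounds whose electron micrographs showed tau fibrils broken into shorter filaments or fragments, graded high on fibril breakup; inconclusive means micrographs gave an unclear fibril picture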
tau fibril sed: reduces sedimented tau K18 P301L aggregates. shares compounds with Tau ThT inhib. recombinant tau K18 P301L (four-repeat tau fragment), sedimentation SDS-PAGE densitometry. inhibition, % at 100 µM. 110 compounds, 50% hits; in the data active means inhibition above about 40%; inconclusive means no clear call, values can overlap the other calls; inactive means below about 18%
Each line names hits and unclear results; the compound was inactive in the other large screens (follow-up assays come after a bar, where shown). Unless noted, the call rests on the fitted dose curve; in most records, active means well fitted curve in the direction sought with a large enough effect; inconclusive means small, poorly fitted or top-dose-only effect, or another doubt; inactive means no such curve, though single readings can be large; an effect the other way counts as inactive or inconclusive.

COC(=O)c1c(NC(=O)CCCOc2ccc(C)cc2)sc2c1C(C(=O)OC)CC2 (stereo unspecified)	Tau fluor counter inconclusive, Tau ThT inhib 7.94µM, Tau fibril FP inconclusive (no result: RGS12 GoLoco inh) | Tau TEM fibril 2 | tau fibril sed 56.0
COc1ccc(CCNC(=O)Cc2cccs2)cc1	none
Cc1ccc(/C=N/Nc2cc(C)nc(NCc3ccccc3)n2)cc1	Tau fluor counter inconclusive, Tau ThT inhib inconclusive, Tau fibril FP inconclusive
CCCCCn1c(=O)c(C(=O)c2ccccc2)nc2ccccc21	none
CC1=NN2C(=N)/C(=C\c3ccc(SCc4ccccc4)o3)C(=O)N=C2S1	Tau ThT inhib inconclusive
O=C1C=C(Nc2ccccc2)c2ccccc2C1=O	Tau ThT inhib inconclusive
Nc1nc2cc(S(=O)(=O)NC3=NCCCCC3)ccc2s1	Tau ThT inhib 5µM, Tau fibril FP inconclusive | Tau TEM fibril 2 | tau fibril sed 69
COc1ccc(C2=NNC(=Nc3cc(S(=O)(=O)N(C)C)ccc3C)SC2)c(OC)c1	Tau ThT inhib inconclusive
COc1ccc2c(c1)O[C@@H](c1cccc(C(F)(F)F)c1)[C@H](OC(=O)N[C@H](C)C1CCCCC1)C2=O	none
Nc1nn(-c2ccccc2)c(=O)c2c(N)scc12	none (no result: TRb-SRC2 inh, TexasRed fluor, Tau fluor counter, Tau ThT inhib, RGS12 GoLoco inh, Tau fibril FP) | tau fibril sed 86.0
COc1cc(/C=N/NC(=O)C(Cc2c[nH]c3ccccc23)NC(=O)OCC(C)C)cc([N+](=O)[O-])c1OCc1ccccc1 (stereo unspecified)	Tau fluor counter inconclusive
CSCC[C@@H]1NC(=O)[C@@H](NC(=O)[C@H](CCCNC(=N)N)NC(=O)[C@H](CC(C)C)NC(=O)[C@H](CCSC)NC(=O)[C@H](CC(=O)O)NC(=O)[C@H](Cc2ccccc2)NC(=O)[C@@H](N)CC(=O)O)CSSC[C@@H](C(=O)N[C@@H](Cc2c[nH]c3ccccc23)C(=O)N[C@@H](CCC(N)=O)C(=O)N[C@@H](Cc2ccc(O)cc2)C(=O)O)NC(=O)[C@@H]2CCCN2C(=O)[C@H](CCCNC(=N)N)NC(=O)[C@H](Cc2ccccc2)NC(=O)[C@H](C(C)C)NC(=O)[C@H](CCCNC(=N)N)NC(=O)CNC(=O)[C@H](CC(C)C)NC1=O	none (no result: TexasRed fluor, Tau fluor counter, Tau ThT inhib, RGS12 GoLoco inh, Tau fibril FP)
COC(=O)c1c(NC(=O)C(C)(C)C)sc2c1C(C(=O)OC)CC2 (stereo unspecified)	none | tau fibril sed inactive
CC(=O)OCC1OC(C#Cc2ccccc2)C=CC1OC(C)=O (stereo unspecified)	Tau ThT inhib inconclusive, Tau fibril FP inconclusive (no result: RGS12 GoLoco inh)
O=C(Nc1nnc(S(=O)(=O)Nc2ccccc2)s1)C1CCCCC1	Tau fluor counter inconclusive, Tau ThT inhib inconclusive (no result: RGS12 GoLoco inh) | tau fibril sed inactive
COC(=O)[C@H](CCSC)NC(=O)C/C=C\[C@@H](C)CO	none (no result: RGS12 GoLoco inh)
COc1cccc(CNc2cccc3cccnc23)c1O	Tau fluor counter inconclusive, Tau ThT inhib 28µM, Tau fibril FP inconclusive | Tau TEM fibril 2 | tau fibril sed inconclusive
NC(=O)c1nn(-c2ccccc2)c(=O)c2c(N)scc12	none (no result: TRb-SRC2 inh, TexasRed fluor, Tau fluor counter, Tau ThT inhib, RGS12 GoLoco inh, Tau fibril FP) | tau fibril sed 89.0
O=C(Cc1ccccc1)Nc1sc2c(c1C(=O)Nc1ccc(Cl)cc1)CCCC2	Tau ThT inhib 8.91µM, Tau fibril FP inconclusive (no result: RGS12 GoLoco inh) | Tau TEM fibril 2 | tau fibril sed 61.0
CN(c1ccccc1)S(=O)(=O)c1nnc(NC(=O)COc2ccccc2)s1	Tau fluor counter inconclusive, Tau ThT inhib inconclusive, Tau fibril FP inconclusive (no result: RGS12 GoLoco inh) | tau fibril sed inconclusive
Cc1cc2c(NC(=O)Nc3ccccc3)cccc2nn1	TRb-SRC2 inh inconclusive, Tau ThT inhib inconclusive, Tau fibril FP inconclusive | Tau TEM fibril inconclusive | tau fibril sed inconclusive
COC(=O)c1ccccc1NC(=O)CSc1nc2sc3c(c2c(=O)[nH]1)CCCC3	Tau fluor counter inconclusive, Tau ThT inhib 7.9µM, Tau fibril FP 14µM (no result: RGS12 GoLoco inh) | Tau TEM fibril 2 | tau fibril sed 58
CCOC(=O)c1ccc(S(=O)(=O)Nc2nc3cc(S(=O)(=O)NC4=NCCCCC4)ccc3s2)cc1	Tau fluor counter inconclusive, Tau ThT inhib 11µM, Tau fibril FP 16µM | Tau TEM fibril 2 | tau fibril sed 68
COc1cc(-c2nc(Cn3nnc(C(=O)Nc4ccccc4)c3C)c(C)o2)cc(OC)c1OC	Tau ThT inhib inconclusive (no result: RGS12 GoLoco inh)
CN(C)C(=O)NC1CCCCCCC1	none (no result: Tau fluor counter, Tau ThT inhib, RGS12 GoLoco inh, Tau fibril FP)
Cn1nc(-c2ccc(OCC(=O)Nc3ccc(Cl)cc3)cc2)c2ccccc2c1=O	Tau fibril FP inconclusive (no result: RGS12 GoLoco inh)
Cc1ccc(N2C(=O)SC(Cc3ccccc3)C2=O)cc1 (stereo unspecified)	Tau ThT inhib inconclusive, Tau fibril FP inconclusive | Tau TEM fibril inconclusive | tau fibril sed inconclusive
